Laboratory results as given in the supplement of paper PMC10849652.
About 7,900 targets were measured; listed, in parts, are those with a hit and a random draw of the rest. About 0.6% of all pairs of compound and target were hits.

compound: c1cn2cc(-c3ccc4cn[nH]c4c3)nc(Nc3ccc(N4CCOCC4)cc3)c2n1 [entospletinib]; test: log2 fold change, soluble protein after heating vs DMSO (PISA); higher = thermal stabilisation; K562 cells, 10 uM, 30 min; active = over 0.2 and 3.5 SD of the protein, either way, in both replicates (recomputed)
In short: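 K562 cells (2×10^6 cells/mL) were treated with 10 μM compound for 30 min, and aliquots were heated for 3 min over 48°C-58°C. Pooled aliquots were extracted in PBS with 0.5% NP-40 at 4°C, and the supernatant after 21,000xg for 90 min was measured by TMTpro 16plex LC-MS/MS with channel sums equalised. Reported thermal stability, relative to control samples and from duplicates, is a log2 fold change.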

UniProt Q53FT3, sequence (Q53FT3 whole entry, looked up): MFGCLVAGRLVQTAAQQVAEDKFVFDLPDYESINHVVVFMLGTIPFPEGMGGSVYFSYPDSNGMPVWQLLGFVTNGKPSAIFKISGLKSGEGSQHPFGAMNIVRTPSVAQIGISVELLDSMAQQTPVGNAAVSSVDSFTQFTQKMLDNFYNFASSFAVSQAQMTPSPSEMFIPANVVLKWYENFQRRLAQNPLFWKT
UniProt O14929, sequence (O14929 whole entry, looked up): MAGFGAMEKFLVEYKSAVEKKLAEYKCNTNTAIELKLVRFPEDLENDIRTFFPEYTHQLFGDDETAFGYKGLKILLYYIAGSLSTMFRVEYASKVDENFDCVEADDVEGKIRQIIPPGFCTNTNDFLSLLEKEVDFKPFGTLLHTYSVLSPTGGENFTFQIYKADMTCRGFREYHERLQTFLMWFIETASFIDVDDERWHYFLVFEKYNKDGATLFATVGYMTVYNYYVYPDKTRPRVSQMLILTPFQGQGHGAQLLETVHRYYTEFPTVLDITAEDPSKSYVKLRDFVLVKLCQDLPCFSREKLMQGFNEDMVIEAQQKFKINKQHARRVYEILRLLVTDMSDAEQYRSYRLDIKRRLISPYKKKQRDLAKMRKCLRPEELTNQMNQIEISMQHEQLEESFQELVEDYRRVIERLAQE
UniProt Q86VS8, sequence (Q86VS8 whole entry, looked up): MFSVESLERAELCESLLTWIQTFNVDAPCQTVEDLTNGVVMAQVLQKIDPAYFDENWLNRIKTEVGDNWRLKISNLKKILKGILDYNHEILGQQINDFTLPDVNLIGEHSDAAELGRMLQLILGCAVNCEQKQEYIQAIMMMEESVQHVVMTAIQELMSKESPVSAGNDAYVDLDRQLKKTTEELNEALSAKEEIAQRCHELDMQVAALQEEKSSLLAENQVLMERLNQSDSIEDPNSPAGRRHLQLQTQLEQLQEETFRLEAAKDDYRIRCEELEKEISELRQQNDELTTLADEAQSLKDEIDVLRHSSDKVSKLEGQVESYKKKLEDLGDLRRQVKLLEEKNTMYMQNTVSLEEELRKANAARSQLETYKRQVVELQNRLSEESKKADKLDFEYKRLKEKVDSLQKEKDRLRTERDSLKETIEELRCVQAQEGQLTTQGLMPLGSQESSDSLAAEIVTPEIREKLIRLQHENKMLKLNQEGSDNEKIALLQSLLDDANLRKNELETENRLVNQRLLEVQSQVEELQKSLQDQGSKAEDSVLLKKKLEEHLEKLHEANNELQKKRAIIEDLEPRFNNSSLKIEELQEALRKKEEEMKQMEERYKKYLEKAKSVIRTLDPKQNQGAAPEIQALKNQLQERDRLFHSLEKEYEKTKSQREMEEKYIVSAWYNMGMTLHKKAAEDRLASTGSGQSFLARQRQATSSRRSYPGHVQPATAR
UniProt P23327, sequence (P23327 whole entry, looked up): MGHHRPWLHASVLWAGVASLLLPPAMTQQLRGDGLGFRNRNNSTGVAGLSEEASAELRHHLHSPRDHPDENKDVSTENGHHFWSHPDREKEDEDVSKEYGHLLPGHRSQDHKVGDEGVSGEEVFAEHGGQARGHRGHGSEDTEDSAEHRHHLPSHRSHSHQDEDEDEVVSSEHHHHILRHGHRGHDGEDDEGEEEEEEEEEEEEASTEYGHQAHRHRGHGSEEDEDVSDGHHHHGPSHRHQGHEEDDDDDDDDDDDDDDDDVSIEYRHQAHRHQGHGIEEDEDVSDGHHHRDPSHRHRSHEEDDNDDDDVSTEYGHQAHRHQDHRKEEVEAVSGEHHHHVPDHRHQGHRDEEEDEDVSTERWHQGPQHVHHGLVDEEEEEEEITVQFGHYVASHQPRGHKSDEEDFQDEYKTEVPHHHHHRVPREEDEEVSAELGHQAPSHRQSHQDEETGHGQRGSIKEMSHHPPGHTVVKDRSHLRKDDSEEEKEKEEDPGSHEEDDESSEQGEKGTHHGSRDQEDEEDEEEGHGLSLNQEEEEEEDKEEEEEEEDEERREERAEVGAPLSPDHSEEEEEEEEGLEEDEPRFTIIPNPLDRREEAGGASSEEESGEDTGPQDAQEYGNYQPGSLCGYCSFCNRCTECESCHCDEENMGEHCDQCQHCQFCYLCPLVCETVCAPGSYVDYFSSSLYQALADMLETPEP
UniProt Q9UKD1, sequence (Q9UKD1 whole entry, looked up): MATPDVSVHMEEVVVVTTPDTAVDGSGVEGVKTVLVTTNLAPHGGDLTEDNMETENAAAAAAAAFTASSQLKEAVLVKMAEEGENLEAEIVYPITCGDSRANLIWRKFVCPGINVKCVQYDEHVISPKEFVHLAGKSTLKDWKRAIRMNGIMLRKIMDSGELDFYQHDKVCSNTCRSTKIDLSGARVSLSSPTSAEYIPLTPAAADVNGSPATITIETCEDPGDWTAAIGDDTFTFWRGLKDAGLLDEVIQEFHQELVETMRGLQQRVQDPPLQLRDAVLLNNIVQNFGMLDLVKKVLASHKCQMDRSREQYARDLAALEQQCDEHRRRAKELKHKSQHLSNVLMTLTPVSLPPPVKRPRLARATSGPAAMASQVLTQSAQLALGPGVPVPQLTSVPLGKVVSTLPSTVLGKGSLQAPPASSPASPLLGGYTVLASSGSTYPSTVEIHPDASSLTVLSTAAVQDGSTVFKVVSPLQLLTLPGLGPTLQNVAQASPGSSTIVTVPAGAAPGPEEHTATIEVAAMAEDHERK
UniProt Q9Y324, sequence (Q9Y324 whole entry, looked up): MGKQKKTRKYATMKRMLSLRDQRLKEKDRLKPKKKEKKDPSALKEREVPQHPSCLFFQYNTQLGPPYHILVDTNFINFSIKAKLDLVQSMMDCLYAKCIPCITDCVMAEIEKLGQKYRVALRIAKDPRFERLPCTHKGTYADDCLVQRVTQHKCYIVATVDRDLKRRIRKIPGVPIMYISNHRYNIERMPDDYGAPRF
UniProt P05114, sequence (P05114 whole entry, looked up): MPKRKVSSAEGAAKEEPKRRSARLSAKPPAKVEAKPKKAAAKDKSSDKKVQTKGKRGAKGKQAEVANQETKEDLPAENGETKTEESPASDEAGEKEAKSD
UniProt Q92522, sequence (Q92522 whole entry, looked up): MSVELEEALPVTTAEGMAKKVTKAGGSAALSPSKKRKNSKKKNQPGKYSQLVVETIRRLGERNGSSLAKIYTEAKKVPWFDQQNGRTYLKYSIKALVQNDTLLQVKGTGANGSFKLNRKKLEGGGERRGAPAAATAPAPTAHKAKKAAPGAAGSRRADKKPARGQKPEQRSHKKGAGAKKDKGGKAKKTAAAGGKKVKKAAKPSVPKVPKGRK
UniProt Q70Z53, sequence (Q70Z53 whole entry, looked up): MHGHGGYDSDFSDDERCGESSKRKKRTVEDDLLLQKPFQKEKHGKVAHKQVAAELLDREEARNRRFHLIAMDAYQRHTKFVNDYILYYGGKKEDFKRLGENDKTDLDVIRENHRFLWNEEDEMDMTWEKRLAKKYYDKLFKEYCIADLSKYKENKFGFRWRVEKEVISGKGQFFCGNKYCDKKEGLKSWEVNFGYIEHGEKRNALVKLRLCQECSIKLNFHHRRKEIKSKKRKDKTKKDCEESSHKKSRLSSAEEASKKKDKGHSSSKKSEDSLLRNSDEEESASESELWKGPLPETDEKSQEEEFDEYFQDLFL
UniProt Q9BUJ2, sequence (Q9BUJ2 whole entry, looked up): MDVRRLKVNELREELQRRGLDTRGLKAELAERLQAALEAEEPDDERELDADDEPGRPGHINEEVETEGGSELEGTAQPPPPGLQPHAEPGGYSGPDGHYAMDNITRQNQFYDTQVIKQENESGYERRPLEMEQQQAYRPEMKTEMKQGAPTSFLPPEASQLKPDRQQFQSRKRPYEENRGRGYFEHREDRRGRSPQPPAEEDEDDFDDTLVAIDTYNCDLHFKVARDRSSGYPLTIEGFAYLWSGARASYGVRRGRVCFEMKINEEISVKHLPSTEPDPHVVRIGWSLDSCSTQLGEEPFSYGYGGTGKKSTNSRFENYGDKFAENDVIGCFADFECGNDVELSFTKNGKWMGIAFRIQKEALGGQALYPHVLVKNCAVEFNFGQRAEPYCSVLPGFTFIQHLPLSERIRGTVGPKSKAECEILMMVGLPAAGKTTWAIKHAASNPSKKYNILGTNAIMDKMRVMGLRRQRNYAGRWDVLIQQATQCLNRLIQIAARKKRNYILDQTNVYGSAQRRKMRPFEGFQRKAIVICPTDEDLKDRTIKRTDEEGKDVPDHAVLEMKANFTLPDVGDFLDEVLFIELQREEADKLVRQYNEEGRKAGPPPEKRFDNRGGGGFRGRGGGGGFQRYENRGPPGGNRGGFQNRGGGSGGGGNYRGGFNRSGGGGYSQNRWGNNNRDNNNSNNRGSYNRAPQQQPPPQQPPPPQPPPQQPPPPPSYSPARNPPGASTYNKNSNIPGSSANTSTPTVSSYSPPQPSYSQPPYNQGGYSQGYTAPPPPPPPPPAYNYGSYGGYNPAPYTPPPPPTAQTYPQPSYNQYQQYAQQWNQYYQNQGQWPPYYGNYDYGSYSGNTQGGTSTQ
UniProt P22570, sequence (P22570 whole entry, looked up): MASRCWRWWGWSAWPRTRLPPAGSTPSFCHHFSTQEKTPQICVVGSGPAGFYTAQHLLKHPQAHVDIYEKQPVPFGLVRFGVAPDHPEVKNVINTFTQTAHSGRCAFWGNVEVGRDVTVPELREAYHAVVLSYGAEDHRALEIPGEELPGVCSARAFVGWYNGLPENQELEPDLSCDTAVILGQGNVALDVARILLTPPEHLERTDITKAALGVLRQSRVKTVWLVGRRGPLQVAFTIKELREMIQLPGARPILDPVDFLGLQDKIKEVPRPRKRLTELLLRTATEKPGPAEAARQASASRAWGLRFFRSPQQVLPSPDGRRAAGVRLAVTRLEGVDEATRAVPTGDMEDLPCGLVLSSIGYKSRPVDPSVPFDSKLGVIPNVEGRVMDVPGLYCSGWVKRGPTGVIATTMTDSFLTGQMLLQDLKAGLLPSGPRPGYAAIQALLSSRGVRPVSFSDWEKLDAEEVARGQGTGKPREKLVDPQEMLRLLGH
UniProt P02008, sequence (P02008 whole entry, looked up): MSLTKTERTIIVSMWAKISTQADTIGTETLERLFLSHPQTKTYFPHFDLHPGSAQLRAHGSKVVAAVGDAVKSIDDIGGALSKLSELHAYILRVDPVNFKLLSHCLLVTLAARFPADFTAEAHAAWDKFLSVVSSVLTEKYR

log2 fold change, inactive:
GALNT11 (UniProt Q8NCW6) -0.159, FRA10AC1 isoform 3 (UniProt Q70Z53) -0.003, GEMIN6 (UniProt Q8WXD5) 0.082, HIC2 (UniProt Q96JB3) 0.129, FBXO3 (UniProt Q9UK99) 0.013, GTPBP6 (UniProt O43824) -0.092, FDXR isoform 7 (UniProt P22570) -0.032, HAX1 (UniProt O00165) 0.028, HSD17B12 (UniProt Q53GQ0) -0.015, FNTA (UniProt P49354) 0.111, HPCAL1 (UniProt P37235) 0.023, HNRNPUL1 (UniProt Q9BUJ2) -0.029, HRC (UniProt P23327) 0.032, GMEB2 (UniProt Q9UKD1) 0.072, HIP1 (UniProt O00291) -0.04, GINS2 (UniProt Q9Y248) 0.012, HNRNPC isoform 2 (UniProt P07910) 0.274, GALNT4 (UniProt Q8N4A0) -0.015, GNB2 (UniProt P62879) 0.038, GCSH (UniProt P23434) 0.037, FKBP4 (UniProt Q02790) -0.019, HHEX (UniProt Q03014) -0.076, HOOK3 (UniProt Q86VS8) 0.025, GPKOW (UniProt Q92917) -0.025, HAT1 (UniProt O14929) -0.021, HBZ (UniProt P02008) 0.009, HADHA (UniProt P40939) 0.01, GNL3 (UniProt Q9BVP2) -0.12, FBXO9 (UniProt Q9UK97) -0.065, HSPA8 (UniProt E9PK54) -0.212, HBA1 (UniProt P69905) 0.042, FCF1 (UniProt Q9Y324) -0.269, GNAS (UniProt Q5JWF2) 0.052, GDPD1 (UniProt Q8N9F7) 0.04, GABARAPL2 (UniProt P60520) -0.032, HIKESHI (UniProt Q53FT3) 0.088, HMGN1 (UniProt P05114) 0.089, H1FX (UniProt Q92522) 0.02, HDAC2 (UniProt Q92769) 0
